Test results: PubChem BioAssay AID504333 (National Center for Advancing Translational Sciences (NCATS), 2011)
Screen size: about 360,000 compounds; about 16,000 (4.4%) were called active. Not shown: some 9% with an inconclusive outcome. The call rests on the fitted dose curve; in most records, active means well fitted inhibition curve with a large enough effect; inconclusive means small, poorly fitted or top-dose-only effect; inactive means no such curve, though single readings can be large or run the other way. Many of the other results were omitted from the sample, so actives are more common in it than they were.

Target: Bromodomain adjacent to zinc finger domain protein 2B (Homo sapiens) (UniProt Q9UIF8)
Assay: qHTS Assay for Inhibitors of BAZ2B; further: nearly all actives have a fitted effect of over 60% in size
Settings: AlphaScreen BAZ2B-H3K14Ac peptide displacement; series mostly up to 114 µM; activity change, negative = inhibition: at the top concentration
Excerpt: BAZ2B (bromodomain adjacent to zinc finger domain, 2B) belongs to a family of ubiquitously expressed bromodomain containing proteins, which biological function has not yet been elucidated. […] The interaction of BAZ2B with ISWI mediated by the BAZ1 motif has recently been described. […] The protocol is based on the AlphaScreen (PerkinElmer) displacement assay developed by NCGC [5], but uses the peptide ligand Biot-H3K14Ac, a high affinity binding partner for BAZ2B, in an AlphaScreen format. Although AlphaScreen has significant advantages with its utility in a variety of epigenetic target assays, the primary screening data provided in this deposition should be used with caution due to the prevalence of screening artifacts. The top compound concentration tested was 110uM in this assay, which increases number of actives and potential artifacts. An AlphaScreen counterscreen is highly recommended to be run against any putative actives to eliminate non-specific artifacts. Alternatively, one can use other AlphaScreen assays in PubChem to filter out promiscuous hits. Eberharter, A. et al. ACF1 improves the effectiveness of nucleosome mobilization by ISWI through PHD-histone contacts. The EMBO journal 23, 4029-4039. 2004. PMID: 15457208 [2] Jones, M.H. et al. A novel family of bromodomain genes. Genomics 63, 40-45. 2000. PMID: 10662543 [3] Yasgar, et al. Compound Management for Quantitative High-Throughput Screening. JALA. 2008 Apr;13(2):79-89. PMID: 18496600 [4] Inglese, et al. Quantitative high-throughput screening: a titration-based approach that efficiently identifies biological activities in large chemical libraries. Proc Natl Acad Sci. 1;103(31):11473-8. 2006. PMID: 16864780 [5] Quinn et al. A chemiluminescence-based method for identification of histone lysine methyltransferase inhibitors. Mol Biosyst 6(5): 782-8. 2010. PMID: 20567762 [6] Baell,Holloway. New substructure filters for removal of pan assay interference compounds (PAINS) from screening libraries and for their exclusion in bioassays. J Med Chem. 53(7):2719-40. 2010. PMID: 20131845 NIH Molecular Libraries Probe Production Network [MLPCN] NIH Chemical Genomics Center [NCGC] Structural Genomics Consortium (SGC) NIH Grant: 5U54 MH084681-02
To each well of a 1,536w plate, 2ul of BAZ2B protein (final 50nM) and 1ul biotinylated histone peptide acetylated at Lys14 [b-H3(5-23)K14Ac] (final 50nM) were added in 1x PBS buffer, pH 7.4, containing 0.01% Tween-20, using a nanoliter dispenser. Formation of a protein-peptide complex proceeded at room temperature for 30 min. A Kalypsys pin-tool was employed to transfer 23 nL of library compound solution in DMSO to each well. Following a 30 min incubation of the protein-peptide complex with compounds at room temperature, a mixture of 40 ug/mL each streptavidin-coated donor and nickel chelate acceptor AlphaScreen beads (final 10 ug/mL) were added in a 1ul dispense for a final volume of 4ul. A brief centrifugation followed (1000rpm, 1 min) and were then incubated protected from the light for 20 min at room temperature. Plates were read on an EnVision multilabel plate reader using the 1,536 plate HTS AlphaScreen aperture (excitation time 80 ms, measurement time 240 ms).
On the % scale 0 is the no-effect control and ±100 the full control effect; potency means the concentration at half of the fitted maximal effect.

Sequence of Bromodomain adjacent to zinc finger domain protein 2B (Homo sapiens) (Q9UIF8 whole entry, looked up, the tested form may be a part): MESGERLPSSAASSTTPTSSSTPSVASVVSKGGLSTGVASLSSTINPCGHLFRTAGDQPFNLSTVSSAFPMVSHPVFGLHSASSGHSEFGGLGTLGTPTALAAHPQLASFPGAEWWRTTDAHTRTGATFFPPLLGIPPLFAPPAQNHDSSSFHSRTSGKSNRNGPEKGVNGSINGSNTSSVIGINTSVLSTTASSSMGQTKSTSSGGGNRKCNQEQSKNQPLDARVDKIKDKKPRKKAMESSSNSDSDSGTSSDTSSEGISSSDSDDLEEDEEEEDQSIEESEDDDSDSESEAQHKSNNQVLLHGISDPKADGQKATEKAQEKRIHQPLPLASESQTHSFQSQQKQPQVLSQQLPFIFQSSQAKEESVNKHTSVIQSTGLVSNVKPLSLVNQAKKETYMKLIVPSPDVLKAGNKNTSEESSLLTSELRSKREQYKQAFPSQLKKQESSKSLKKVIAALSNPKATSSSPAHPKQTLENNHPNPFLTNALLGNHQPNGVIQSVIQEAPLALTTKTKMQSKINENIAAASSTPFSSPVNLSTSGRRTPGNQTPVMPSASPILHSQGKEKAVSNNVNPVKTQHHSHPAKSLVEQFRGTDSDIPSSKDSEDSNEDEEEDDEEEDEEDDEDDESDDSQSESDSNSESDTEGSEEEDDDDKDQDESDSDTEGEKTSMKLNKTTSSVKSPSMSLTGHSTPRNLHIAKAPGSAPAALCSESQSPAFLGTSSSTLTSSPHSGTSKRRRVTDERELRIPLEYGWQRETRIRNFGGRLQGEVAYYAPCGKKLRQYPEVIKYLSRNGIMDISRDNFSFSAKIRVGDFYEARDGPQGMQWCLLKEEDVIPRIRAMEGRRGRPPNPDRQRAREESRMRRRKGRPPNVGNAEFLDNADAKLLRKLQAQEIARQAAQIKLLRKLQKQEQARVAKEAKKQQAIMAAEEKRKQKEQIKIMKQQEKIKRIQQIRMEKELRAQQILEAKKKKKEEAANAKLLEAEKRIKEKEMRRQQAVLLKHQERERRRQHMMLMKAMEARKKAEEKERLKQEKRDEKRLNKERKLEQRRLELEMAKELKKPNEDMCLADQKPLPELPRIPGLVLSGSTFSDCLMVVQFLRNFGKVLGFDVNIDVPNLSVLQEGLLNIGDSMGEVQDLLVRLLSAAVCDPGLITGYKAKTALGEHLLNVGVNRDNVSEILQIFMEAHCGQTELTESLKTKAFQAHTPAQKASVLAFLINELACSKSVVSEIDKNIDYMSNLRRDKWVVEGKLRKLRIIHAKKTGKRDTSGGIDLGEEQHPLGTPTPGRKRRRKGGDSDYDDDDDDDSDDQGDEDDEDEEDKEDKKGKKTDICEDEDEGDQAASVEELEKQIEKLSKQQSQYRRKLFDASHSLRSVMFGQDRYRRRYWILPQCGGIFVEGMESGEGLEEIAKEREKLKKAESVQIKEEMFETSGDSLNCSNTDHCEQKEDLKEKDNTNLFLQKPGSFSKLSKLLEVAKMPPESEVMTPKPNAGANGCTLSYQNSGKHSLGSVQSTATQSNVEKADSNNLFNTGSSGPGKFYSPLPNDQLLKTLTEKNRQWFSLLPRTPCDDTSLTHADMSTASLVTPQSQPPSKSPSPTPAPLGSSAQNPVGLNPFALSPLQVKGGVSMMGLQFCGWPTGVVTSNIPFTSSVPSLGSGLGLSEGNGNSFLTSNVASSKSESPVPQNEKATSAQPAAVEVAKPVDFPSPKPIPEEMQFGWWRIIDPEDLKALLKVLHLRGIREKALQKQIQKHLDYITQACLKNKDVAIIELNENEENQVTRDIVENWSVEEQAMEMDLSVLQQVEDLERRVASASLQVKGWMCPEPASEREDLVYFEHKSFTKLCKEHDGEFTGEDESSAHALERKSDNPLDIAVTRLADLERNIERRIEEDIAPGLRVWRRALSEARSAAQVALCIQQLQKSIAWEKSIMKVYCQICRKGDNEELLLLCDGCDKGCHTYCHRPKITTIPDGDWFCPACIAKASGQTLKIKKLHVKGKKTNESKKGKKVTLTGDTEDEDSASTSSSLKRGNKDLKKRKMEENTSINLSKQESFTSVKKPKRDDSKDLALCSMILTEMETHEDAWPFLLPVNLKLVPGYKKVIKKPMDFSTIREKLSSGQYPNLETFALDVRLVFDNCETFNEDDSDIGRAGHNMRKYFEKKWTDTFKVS

Activity change, negative = inhibition, inactive:
COc1cc(Cl)ccc1Nc1ncc(C(=O)N2CCN(c3ccccc3OC)CC2)c2ccccc12 -3.95%
O=C(CCn1c(=O)c2sccc2n(Cc2ccc(F)cc2)c1=O)NCc1ccc2c(c1)OCO2 -21.3%
CCOC(=O)c1ccc(NC(=O)CCn2cnnn2)cc1 -21.4%
CCc1cc2c(cc3c(=O)n(CC(=O)N4CCN(c5cc(Cl)ccc5C)CC4)ncn32)s1 5.16%
Cc1ccc(CSc2nc3cccnc3n2Cc2ccc(C(=O)NC3CC3)cc2)cc1 6.32%
CCOC(=O)c1[nH]c(C)c(CCC(=O)N2CCN(c3ccccc3)CC2)c1C -11.8%
CCCCN(C)S(=O)(=O)c1ccc(C(=O)Nc2sc3c(c2C(N)=O)CC(C)(C)NC3(C)C)cc1 -0.53%
C/C(=N\NC(N)=S)c1cccnc1 -1.17%
C/C(=N/NC(=O)c1ccn(C)n1)c1ccncc1 -32%
CCCN1CCc2nc(N3CCN(C)CC3)ncc2C1 3.12%
Cc1cccc(N2CCN(C(=O)c3ccccc3NC(=O)C3CCCCC3C(=O)O)CC2)c1 (configuration not stated) -2.25%
COc1ccccc1CNC(=O)c1ccc(CS(=O)(=O)c2ccccc2)o1 -5.07%
COc1ccc(NC(=O)CCNS(=O)(=O)c2ccc3c(c2)CCCC(=O)N3)cc1Cl -0.24% [at 57.1 µM]
COc1ccc(OC)c(NC(=O)CN2CCCN(Cc3cc(C)ccc3C)S2(=O)=O)c1 -18.8%
COc1cccc(-n2cc(C(=O)NCc3cccc(Cl)c3)c3ccccc3c2=O)c1 -37.4%
CCCCN1C(=O)c2[nH]nc(-c3ccccc3O)c2C1c1cccc(OCc2ccccc2)c1 (configuration not stated) -26.7%
COc1cccc(OC)c1OCCN1CCN(C(=O)c2ccco2)CC1 -6.15%
CCOc1ccc(CNC(=O)c2cccc(Nc3nc4ccccc4n4nnnc34)c2)cc1OC 3.33%
COc1ccc(NS(=O)(=O)c2cc(NC(=O)/C=C/c3cc(OC)c(OC)c(OC)c3)ccc2N2CCCCC2)cc1 -4.66%
CCOC(=O)c1cc2c(=O)n3ccccc3nc2n(Cc2ccco2)c1=NC(=O)c1ccc(F)cc1 3.83%
Cc1ccc(-c2cc(C(F)(F)F)c(C#N)c(SCC(=O)Nc3ccccc3)n2)cc1 -16.3%
COc1ccccc1N1CCN(CC(=O)NC(=O)NCc2ccco2)CC1 -3.12%
Cc1cccc(NC(=O)c2ccc3nc(C(C)C)oc3c2)c1C 27.1%
CCOc1ccc(CCNC(=O)c2csc3c2CCCCC3)cc1 3.42%
CCc1ccc(NC(=O)CN2C(=O)CCSc3ccc(S(=O)(=O)N4CCCC4)cc32)cc1 -4.59%
CCN(CCCNC(=O)Cn1ncc2c3ccccc3n(C)c2c1=O)Cc1ccccc1 -2.02%
COc1ccc(C2NC(=O)c3ccccc3N2)cc1 (configuration not stated) 1.81%
COc1ccc(-c2cn3ccc(C)cc3n2)cc1 -17%
CCOC(=O)C1CCN(c2ncnc3c2c(-c2ccccc2)cn3-c2cccc(C)c2)CC1 -23.7%
Cc1sc2ncn(CC(=O)N3CCN(c4ccc(F)cc4)CC3)c(=O)c2c1S(=O)(=O)N1CCN(c2ncccn2)CC1 -11.3%
Cc1cc(C(=O)Nc2cccc(C(F)(F)F)c2)c2c(C)nn(-c3cccc(F)c3)c2n1 18% [at 57.1 µM]
CCOC(=O)c1ccc(NC(=O)Cn2c(=O)n(-c3ccc(C)cc3)c(=O)c3c2cnn3C)cc1 -1.23%
COC(=O)CCCC1=CC2=CC(=O)C(C)(OC(=O)c3cccs3)C(=O)C2=CN1CC1CC1 (configuration not stated) -30.3%
Cc1c(Cl)cccc1NC(=O)CCS(=O)(=O)c1ccc2c(c1)oc(=O)n2C 5.14% [at 57.1 µM]
CC(=O)N/N=C/c1cc2c(cc1[N+](=O)[O-])OCO2 -9.58%
Cc1ccccc1CCNC(=O)C1CCN(c2nc3ccccc3nc2C(F)(F)F)CC1 -0.372%
COC(=O)/C(NC(C)=O)=C(\C)c1ccc(Cl)cc1 9.22%
N#Cc1c(NC(=O)CSc2nc3ccccc3c(=O)n2Cc2ccco2)sc2c1CCCC2 -4.51%
COc1ccccc1CNC(=O)C(=O)NCC(c1ccco1)S(=O)(=O)c1ccc(F)cc1 (configuration not stated) 5.94%
Cc1cc2nc(-c3ccc(NC(=O)c4cccnc4)cc3)oc2cc1C 11.6%
COc1cccc(CNC(=O)Cn2ncn3c(cc4ccccc43)c2=O)c1 2.55%
CCN(CC(=O)Nc1cc(Cl)ccc1C)C(=O)CSCc1ccc(C)cc1 7.16%
Cc1nn(-c2ccccn2)c2c1C(c1ccncc1)C1=C(CC(C)(C)CC1=O)N2 (configuration not stated) -34.3%
O=C(Nc1ccc(Br)cc1)c1cc2nc(-c3ccccc3)cc(-c3ccccc3)n2n1 22.8%
COc1ccc(-n2c(SCC(=O)Nc3ccc(Cl)c(C)c3)nc3n[nH]c(C)c3c2=N)cc1 -4.47%
Cn1c(=O)c2c(nc(SCC(=O)Nc3ccc(F)cc3)n2Cc2ccc(Cl)cc2)n(C)c1=O 2.76%
COc1cccc(S(=O)(=O)NCc2ccc(C(=O)NCc3ccccn3)cc2)c1 -1.71%
COc1ccc(C(=O)/C=C/c2ccc(OC3CSC3)cc2)cc1 -4.21%
CC(C)c1cc(CN2CCOCC2)cc(C(C)C)c1O -16.3%
Cc1cccc(-n2cnc(C(=O)Nc3cccnc3)c2)n1 -7.27%
CCN(CC)S(=O)(=O)c1cc(C(=O)Nc2ccccn2)ccc1C -5.55%
CCOC(=O)c1ccc(NC(=O)CC2C(=O)N(c3cccc(OC)c3)C(=O)N2C2CCCCC2)cc1 (configuration not stated) -9.85%
Cc1ccc(-c2nn(CCC(=O)Nc3ccc(Cl)c(Cl)c3)c(=O)c3ccccc23)cc1 -11.8%
Cc1cccc(-c2nc(SCc3ccc(Br)cc3)n3[nH]c(=O)cc3n2)c1 -0.89%
CCCn1c2ccccc2c2cnn(CC(=O)NCCCOC(C)C)c(=O)c21 -7.08%
COc1ccccc1OCC(=O)O/N=C(\N)c1ccccn1 -12.8%
Cc1c(CCC(=O)N[C@@H](CC(C)C)C(=O)O)c(=O)oc2c(C)c3oc4c(c3cc12)CCCC4 2.36%
COc1cc(OC)cc(C(=O)Nc2ccc3nc(Nc4cccc(C(F)(F)F)c4)cc(C)c3c2)c1 -4.94%
O=C(Nc1cc(C(F)(F)F)ccc1Cl)c1nc2ccccc2nc1N1CCCCC1 -31.3%
CCOC(=O)c1cc2c(=O)n3ccccc3nc2n(CC2CCCO2)c1=NC(=O)c1ccccc1F (configuration not stated) 3.27%
CCCCOc1ccc(C(=O)N2CC(=O)Nc3ccc(Br)cc3C2c2ccc(F)cc2)cc1 (configuration not stated) -10.3%
COC(=O)CCCC1=CC2=CC(=O)C(C)(OC(=O)c3cccs3)C(=O)C2=CN1CC(C)C (configuration not stated) -15.3%
Cc1cccc(CNC(=O)c2cnc3sc(N4CCCCC4)nn3c2=O)c1 11.1%
CCOc1ccc(S(=O)(=O)NCCCn2ccnc2)cc1NC(C)=O -8.46%
N#Cc1c(-c2ccccc2)c(-c2ccccc2)n[nH]c1=O -11.4%
O=C(O)c1cccc(N=NN2CCCCCC2)c1 -8.07%
Cc1ccc(C(C)C)cc1OCC(=O)Nc1ccccc1N1CCCC1 -23.2%
COc1ccc(NC(=O)c2sc3nc(-c4cc5cccc(OC)c5oc4=O)[nH]c(=O)c3c2C)cc1 5.3%
COc1ccc(CCC(=O)NCc2ccc3c(c2)CCN3C(=O)c2ccc(F)cc2)cc1 -1.32%
CC(=O)N(C)c1ccc(NC(=O)C(F)(F)F)cc1 0.95%
CC(=O)Nc1cc(C(=O)NCc2ccc(F)cc2Cl)ccc1Sc1ccc(Cl)cc1 -4.28%
O=C(NCc1ccc(Cl)cc1)c1cc2c(nc3sccn32)s1 -21.6%
N#Cc1nc(/C=C/c2ccc(F)cc2)oc1NC1CCCCC1 -4.26%
Cc1ccc(NC(=O)c2oc3ccccc3c2NC(=O)Cc2cccs2)cc1 -17.6%
Cc1ccc(NC(=O)COC(=O)CCc2nc3ccccc3n2-c2ccccc2)c(C)c1 -4.05%
CCS(=O)(=O)N1CCc2cc(C(=O)N3CCN(c4ccccc4OC)CC3)ccc21 -2.3%
Cc1ccc2nc(COc3ccccc3NC(=O)Nc3ccc(F)c(Cl)c3)cc(=O)n2c1 0.153%
CCOc1ccc(S(=O)(=O)N2CCCCCC2)c2ccccc12 15.5%
CC(C)c1ccc(Cn2c(COc3ccccc3)nc3ccccc32)cc1 50.3%
CCCNC(=O)c1ccc2c(c1)ncn2-c1ccc(C)cc1C -0.425%
Cc1ccccc1NC(=O)Cn1cc(C(=O)c2cccs2)c2ccccc21 -0.676%

Potency, active:
OCCn1c(-c2ccccc2)csc1=Nc1ccccc1 11.2 µM
Cc1nnc(SCC(=O)Nc2ccc(S(=O)(=O)Nc3ccc(Cl)nn3)cc2)s1 50.1 µM
N#Cc1nc(-c2ccc(OCc3ccccc3)cc2)oc1NCCCN1CCOCC1 50.1 µM
COc1cnc(-c2ccccn2)nc1Oc1ccc(C(C)(C)C)cc1 22.4 µM
CCOC(=O)Cc1csc(NC(=O)CSc2nc(C)cc(=O)[nH]2)n1 50.1 µM
Clc1cccc(CN2COc3c(cc(Cl)c4cccnc34)C2)c1 28.2 µM
C#CCOCCOCCOCCNc1nc(N2CCN(C(=O)[C@H](CCCCN)n3cc([C@@H](N)C(C)CC)nn3)CC2)nc(N2CCN(C(=O)[C@H](Cc3ccc(O)cc3)n3cc([C@@H](N)C(C)CC)nn3)CC2)n1 (some centres not stated) 44.7 µM
COc1ccc(Cl)cc1NC(=O)CCS(=O)(=O)c1ccc(Br)cc1 8.91 µM
c1ccc(CN2CCC(N=C3NN=C(c4ccc5c(c4)OCCO5)CS3)CC2)cc1 39.8 µM
O=C(c1ccc(CS(=O)(=O)c2ccccc2)o1)N1CCN(c2ccccc2)CC1 56.2 µM
COc1ccccc1Nc1c2c(nc3ccc(NC(=O)/C=C/c4cc(OC)c(OC)c(OC)c4)cc13)CCCC2 11.2 µM
Cc1ccc(-n2ncc3c(NCCCn4ccnc4)ncnc32)cc1Cl 44.7 µM
Cc1cccc(C)c1-n1c(C)cc(/C=C2\C(=O)NN(c3ccccc3)C2=O)c1C 14.1 µM
O=C(NNc1c2ccccc2nc2ccccc12)c1cc2ccccc2cc1O 8.91 µM
Nc1ccccc1SC(C[N+](=O)[O-])c1ccccc1 (configuration not stated) 44.7 µM
O=[N+]([O-])C(=c1ccc2c(c1)N1C3=C(CCCC3)CC3CCCCC31N=2)[N+](=O)[O-] (configuration not stated) 44.7 µM
CN(C)CCCN(C(=O)c1ccc(S(=O)(=O)N2CCCc3ccccc32)cc1)c1nc2ccc(F)cc2s1 28.2 µM
Cc1ccccc1S(=O)(=O)N1[C@@H](c2cccc(Cl)c2)C(C(=O)O)=CC[C@H]1c1ccc(Cl)cc1 79.4 µM
COc1ccc(-c2oc3ncn(Cc4ccco4)c(=N)c3c2-c2ccc(OC)cc2)cc1 28.2 µM
CCN(C(=O)Cc1nc(N)n[nH]1)C1(C(=O)Nc2ccccc2)CCCCC1 20 µM
Cc1c(CC(=O)N2CCN(C(=O)C3COc4ccccc4O3)CC2)c(=O)oc2c(O)c(O)ccc12 (configuration not stated) 7.94 µM
